Each structure is given as a SMILES string. Records with an inconclusive call do not appear. Values without a mark were called inactive. Activity calls are given as the source filed them. Unless noted, calls follow the shape of the dose curve; as a rule, active = well fitted curve in the direction sought with a large enough effect in the repeat runs; inconclusive = weak or mixed curves; inactive = no such curve, though single readings can be large; an effect the other way counts as inactive or inconclusive.

Experiment [1] can be described thus: qHTS assay to identify small molecule agonists of the RXR signaling pathway - cell viability counter screen (AID 1159529). Also: nearly all actives have a fitted effect of over 50% in size. Also: potency is read from the fitted curve at half-maximal effect. An outline of the steps:
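Compounds dissolved in DMSO were pinned onto HEK 293T cells carrying a beta-lactamase reporter under RXR-alpha control and incubated 16 hr. Cytotoxicity was then quantified by CellTiter-Glo luminescence.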
For orientation: In qHTS, concentration-response curves come from the screen itself.

Experiment [2] in a line: qHTS assay to identify small molecule antagonists of the retinoid acid receptor (RAR) signaling pathway - cell viability counter screen (AID 1159551). Also: nearly all actives have a fitted effect of over 35% in size. Put shortly: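 Cytotoxicity counter screen in C3RL4 cells: 6 h compound exposure with 1 uM retinol (final), viability from cellular ATP by luminescence.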
Experiment [3] can be described thus: qHTS assay to identify small molecule antagonists of the retinoic acid receptor (RAR) signaling pathway (AID 1159552; also: nearly all actives have a fitted effect of over 50% in size). Put shortly:
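Test chemicals and DMSO controls were pin-transferred onto C3RL4 cells a day after seeding; retinol (1 uM final) followed at once. Luminescent reporter output was quantified after 6 hr of co-incubation and 30 min with detection reagent.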

The nature of experiment [4]: qHTS assay to identify small molecule agonists of the retinoic acid receptor (RAR) signaling pathway (AID 1159553). Also: potency is read from the fitted curve at half-maximal effect. Put shortly:
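Agonist activity was scored in C3RL4 cells bearing a retinoic acid response element luciferase construct. Cells were treated with compounds for 6 hr at 37 C, and luciferase signal was measured as luminescence.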

Experiment [5] can be described thus: qHTS assay to identify small molecule antagonists of the estrogen related receptor (ERR) signaling pathway from Tox21 library - cell viability counter screen (AID 1224834). Also: nearly all actives have a fitted effect of over 30% in size. Put shortly: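 Cytotoxicity of test substances is gauged in the same ERR cells used for the antagonist screen, after 17.5 h of compound treatment at 37 C, by CellTiter-Fluor fluorescence measured after 30 min.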

In experiment [6] the target is Luciferin 4-monooxygenase (Photinus pyralis) (UniProt P08659). The experiment can be described thus: qHTS assay to identify small molecule inhibitors of firefly luciferase (AID 1224835). Also: series mostly up to about 120 µM; nearly all actives have a fitted effect of over 25% in size. An outline of the steps: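 Inhibition of purified Photinus luciferase is measured by luminescence. Substrate levels (D-luciferin, ATP) sit at their KM values. Each compound is tested in a concentration series.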
Sequence of Luciferin 4-monooxygenase (Photinus pyralis) (P08659 whole entry, looked up): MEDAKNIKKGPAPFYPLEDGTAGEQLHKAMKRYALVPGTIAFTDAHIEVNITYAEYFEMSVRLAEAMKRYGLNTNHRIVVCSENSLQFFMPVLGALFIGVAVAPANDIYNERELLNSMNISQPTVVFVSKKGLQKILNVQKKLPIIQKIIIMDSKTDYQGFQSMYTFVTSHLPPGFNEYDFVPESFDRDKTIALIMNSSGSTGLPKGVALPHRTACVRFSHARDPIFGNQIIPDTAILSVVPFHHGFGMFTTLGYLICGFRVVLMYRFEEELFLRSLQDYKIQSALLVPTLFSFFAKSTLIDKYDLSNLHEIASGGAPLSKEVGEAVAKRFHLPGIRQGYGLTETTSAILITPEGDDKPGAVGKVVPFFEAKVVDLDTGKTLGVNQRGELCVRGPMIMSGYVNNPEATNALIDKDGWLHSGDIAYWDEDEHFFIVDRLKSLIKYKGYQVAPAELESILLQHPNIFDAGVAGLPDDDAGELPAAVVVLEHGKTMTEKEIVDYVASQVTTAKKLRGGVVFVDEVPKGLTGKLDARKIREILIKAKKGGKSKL

A short description of experiment [7]: qHTS assay to identify small molecule antagonists of the constitutive androstane receptor (CAR) signaling pathway - cell viability counter screen (AID 1224837). Also: series mostly up to about 92 µM; nearly all actives have a fitted effect of over 45% in size. An outline of the steps: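 Multiplexed cytotoxicity read-out for the CAR antagonist screen: double-stable HepG2-CYP2B6-hCAR cells co-treated with 50 nM CITCO (final) and compound over 15 concentrations, incubated 23 hr, then assessed by CellTiter-Fluor fluorescence.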

Experiment [8] addresses Nuclear receptor subfamily 1 group I member 3 (Homo sapiens) (UniProt Q14994). As to the kind of experiment: qHTS assay to identify small molecule antagonists of the constitutive androstane receptor (CAR) signaling pathway (AID 1224838). Also: nearly all actives have a fitted effect of over 40% in size. Put shortly:
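Compounds were titrated across 15 concentrations onto HepG2 cells double-stably expressing hCAR and a CYP2B6-2.2kb reporter, together with 50 nM CITCO (final). After 24 h at 37 C, luciferase activity was measured by luminescence.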

The target is the same in experiment [9]. The experiment can be described thus: qHTS assay to identify small molecule agonists of the constitutive androstane receptor (CAR) signaling pathway (AID 1224839). Also: nearly all actives have a fitted effect of over 15% in size. Also: potency is read from the fitted curve at half-maximal effect. An outline of the steps:
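Compounds tested at 15 concentrations on HepG2 cells stably harbouring hCAR and CYP2B6-2.2kb reporter constructs, co-treated with PK11195 (0.75 uM final), 24 h at 37 C; luminescent reporter signal quantified.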

A short description of experiment [10]: qHTS assay to identify small molecule antagonists of the estrogen related receptor signaling pathway with the pleiotropic PPARgamma coactivator (PGC) from Tox21 10K library - cell viability counter screen (AID 1224840; active = well fitted cell-killing curve with a large enough effect in the repeat runs, not every such curve was filed as active; also: nearly all actives have a fitted effect of over 40% in size). An outline of the steps:
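Step one, plate 2,000 PGC/ERR cells per well; step two, incubate 6 h at 37 C/5% CO2; step three, pin-transfer compounds; step four, incubate 17.5 h; step five, add CellTiter-Fluor and read fluorescence after 30 min.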

A short description of experiment [11]: qHTS assay to identify small molecule antagonists of the estrogen related receptor signaling pathway with the pleiotropic PPARgamma coactivator (PGC) from Tox21 10K library (AID 1224841; call rule not given here; also: actives are mostly falling curves and most rising ones were filed inactive; nearly all actives have a fitted effect of over 50% in size; also: potency is read from the fitted curve at half-maximal effect). Put shortly:
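Antagonism in this quantitative HTS is taken from loss of luciferase signal in PGC/ERR cells. Cells (2,000/well) are treated with compounds in DMSO after a 6 h settling period and read by One-Glo luminescence after 18 h.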

Experiment [12] is described as follows: qHTS assay to identify small molecule agonists of the estrogen related receptor signaling pathway with the pleiotropic PPARgamma coactivator (PGC) from Tox21 10K library (AID 1224842). Also: nearly all actives have a fitted effect of over 15% in size. Also: potency is read from the fitted curve at half-maximal effect. An outline of the steps: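 Luminescence from One-Glo (30 min, room temperature) measured after PGC/ERR cells had 18 h at 37 C with pinned compound (23 nL in DMSO). Cells had been seeded at 2,000 per well and pre-incubated 6 h.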

Experiment [13] is described as follows: qHTS assay to identify small molecule agonists of the constitutive androstane receptor (CAR) signaling pathway - cell viability counter screen (AID 1224836). Also: series mostly up to about 92 µM; nearly all actives have a fitted effect of over 45% in size. An outline of the steps: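 23 h treatment, 37 C, 5% CO2. Cell line: HepG2 stably expressing hCAR with a CYP2B6-2.2kb construct. Co-treatment: PK11195, 0.75 uM final. Read-out: CellTiter-Fluor fluorescence intensity.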

Experiment [14] can be described thus: qHTS assay to identify small molecule antagonists of the estrogen related receptor (ERR) signaling pathway - cell viability counter screen (AID 1224818). Also: series mostly up to about 46 µM. Put shortly: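 Cells carrying the ERR pathway reporter were seeded and incubated for 6 hours before compound addition. After a 17.5-hour exposure at 37 C, live-cell protease activity was measured by CellTiter-Fluor fluorescence following 30 minutes of incubation.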

Experiment [15] in a line: qHTS assay to identify small molecule antagonists of the estrogen related receptor (ERR) signaling pathway (AID 1224819;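 also: luminescence from an ERR-driven luciferase reporter measured with One-Glo reagent; series mostly up to about 46 µM; nearly all actives have a fitted effect of over 50% in size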). An outline of the steps: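 Compounds dissolved in DMSO were pin-transferred onto ERR cells that had been plated 6 h earlier, and cells were then incubated 18 h at 37 C; signal was luciferase luminescence via One-Glo.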
The nature of experiment [16]: qHTS assay to identify small molecule agonists of the estrogen related receptor (ERR) signaling pathway (AID 1224820). Put shortly: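 ERR reporter cells (NTP line) plated 2,000/well, incubated 6 h at 37 C/5% CO2, then pinned with compounds in DMSO and held 18 h at 37 C. One-Glo added; luminescence read after 30 min at room temperature.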
The test system of experiment [17] is estrogen-related receptor alpha (ERRalpha) with PGC-1alpha coactivator, human. The experiment can be described thus: qHTS assay to identify small molecule antagonists of the estrogen related receptor signaling pathway with the pleiotropic PPARgamma coactivator (PGC) (AID 1224821; calls by dose curve). An outline of the steps: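 Cells engineered for PGC/ERR signalling (line from NTP) were plated 6 h at 37 C/5% CO2, then exposed to DMSO-dissolved compound for 18 h at 37 C. Luciferase activity was read by One-Glo luminescence after 30 min at room temperature.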

A short description of experiment [18]: qHTS assay to identify small molecule antagonists of the estrogen related receptor signaling pathway with the pleiotropic PPARgamma coactivator (PGC) cell viability counter screen (AID 1224822;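 also: series mostly up to about 46 µM; viability read after 17.5 h compound exposure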). Put shortly:
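Seed PGC/ERR cells (2,000/well); incubate 6 h at 37 C/5% CO2; pin-transfer compounds in DMSO; incubate 17.5 h at 37 C; add CellTiter-Fluor; after 30 min read fluorescence.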

Experiment [19] can be described thus: qHTS assay to identify small molecule agonists of the estrogen related receptor signaling pathway with the pleiotropic PPARgamma coactivator (PGC) (AID 1224823). Put shortly: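 PGC/ERR reporter cells were seeded, rested 6 h at 37 C/5% CO2, then exposed to compounds in DMSO by pin transfer for 18 h at 37 C. Luciferase activity was read as luminescence after One-Glo reagent and 30 min at room temperature.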

Sequence of Nuclear receptor subfamily 1 group I member 3 (Homo sapiens) (Q14994 whole entry, looked up): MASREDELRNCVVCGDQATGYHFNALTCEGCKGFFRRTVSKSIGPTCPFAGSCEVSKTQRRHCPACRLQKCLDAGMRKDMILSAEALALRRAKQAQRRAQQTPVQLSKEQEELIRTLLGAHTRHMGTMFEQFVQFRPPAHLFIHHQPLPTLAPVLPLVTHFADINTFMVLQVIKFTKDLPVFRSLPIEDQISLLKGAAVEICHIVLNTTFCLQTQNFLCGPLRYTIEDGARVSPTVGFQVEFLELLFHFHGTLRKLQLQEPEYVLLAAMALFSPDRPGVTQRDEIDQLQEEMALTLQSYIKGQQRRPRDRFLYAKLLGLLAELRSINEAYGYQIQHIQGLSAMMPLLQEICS

In the case of `CCCC(C)CO` (configuration not stated), the Potency result in experiment [1], in [3], in experiment [4], in experiment [5], in [6] and in experiment [8] was “inactive” in each case. The Potency result in experiment [9] is “inactive”. Besides, the molecule was called inactive in experiment [2], in experiment [7] and in experiment [10].
`Cc1nc(-c2ccc(OCC(C)C)c(C#N)c2)sc1C(=O)O`: the Potency entry in experiment [1], in [3], in experiment [5], in experiment [8] and in [11] was “inactive” each time. Besides, the results for the Potency in [4], in experiment [9] and in experiment [12] were 0.0944 µM (active), 0.075 µM (active) and 0.668 µM (active), respectively. Besides, the outcome in experiment [7] and in experiment [10] was inactive.
With `CCO[Si](CCCN=C=O)(OCC)OCC`, the outcome in experiment [2], in [7] and in experiment [10] was inactive. In addition, the Potency result in [3], in experiment [4], in experiment [5], in [6], in [8] and in [9] was “inactive” in each case. The Potency entry in experiment [11] and in experiment [12] was “inactive” in each case.
As to `CCCCCCCCN(C)CCCCCCCC`, the Potency result in experiment [1], in [3], in experiment [4], in experiment [5], in experiment [6] and in experiment [8] was “inactive” in each case. Further, the Potency result in experiment [9], in experiment [11] and in experiment [12] was “inactive” each time. Also, the outcome in experiment [2], in experiment [13], in experiment [7] and in [10] was inactive.
Regarding `CCCC(C)C(=O)O` (configuration not stated), the Potency in [1] was 18.7 µM (active); in experiment [11] it was 52.3 µM (active). Further, the molecule was called inactive in experiment [2], in experiment [13], in experiment [7] and in [10]. Further, the Potency result in experiment [3], in [4], in [5], in experiment [8], in experiment [9] and in experiment [12] was “inactive” throughout.
Take `OC[C@H]1O[C@@H]2O[C@H]3[C@H](O)[C@@H](O)[C@@H](O[C@H]4[C@H](O)[C@@H](O)[C@@H](O[C@H]5[C@H](O)[C@@H](O)[C@@H](O[C@H]6[C@H](O)[C@@H](O)[C@@H](O[C@H]7[C@H](O)[C@@H](O)[C@@H](O[C@H]8[C@H](O)[C@@H](O)[C@@H](O[C@H]9[C@H](O)[C@@H](O)[C@@H](O[C@H]1[C@H](O)[C@H]2O)O[C@@H]9CO)O[C@@H]8CO)O[C@@H]7CO)O[C@@H]6CO)O[C@@H]5CO)O[C@@H]4CO)O[C@@H]3CO`: the Potency entry in [1], in experiment [3], in [4], in experiment [5], in experiment [6] and in experiment [8] was “inactive” in each case. Moreover, the Potency result in experiment [9], in experiment [11] and in experiment [12] was “inactive” in each case. For the same molecule, the molecule was classed as inactive in [13], in experiment [7] and in [10].
Turning to `C[C@H]1O[C@@H](n2cc(F)c(=O)[nH]c2=O)[C@H](O)[C@@H]1O`, the Potency entry in experiment [1], in [3], in experiment [4], in experiment [5], in experiment [6] and in experiment [9] was “inactive” throughout. Also, the Potency result in experiment [11] and in [12] was “inactive” throughout. Moreover, the molecule was classed as inactive in experiment [14], in [15], in [16], in [17], in [18] and in experiment [19]. Further, the result in experiment [13] and in experiment [10] was inactive.
Turning to `CC(=O)NC(Cc1ccccc1)C(=O)O` (configuration not stated), the Potency result in experiment [1], in experiment [3], in experiment [4], in [5], in experiment [6] and in experiment [9] was “inactive” each time. Further, the outcome in [2], in experiment [13], in experiment [7] and in [10] was inactive.
`Oc1ccc2c(c1)OC[C@@H](N1CCC(O)(c3ccc(F)cc3)CC1)[C@H]2O`: the molecule was called inactive in experiment [2], in experiment [13], in experiment [7] and in experiment [10]. Further, the Potency entry in experiment [3], in experiment [5], in [8] and in [11] was “inactive” in each case. The Potency in experiment [4] is 0.531 µM (active); in experiment [9] it was 3.76 µM (active); in [12] it was 4.73 µM (active).
Regarding `CCCOc1ccccc1-c1nc2n[nH]nc2c(=O)[nH]1`, the result in experiment [2], in [14], in experiment [18], in [13], in [7] and in experiment [10] was inactive. In addition, the Potency entry in experiment [3], in experiment [4], in experiment [5], in [6], in experiment [8] and in experiment [9] was “inactive” throughout.

These data come from PubChem BioAssay (Tox21).
